# Inconclusive results are not listed. A number with no mark means an inactive call. Calls follow the shape of the dose curve; as a rule, active = well fitted activation curve with a large enough effect; inconclusive = small, poorly fitted or top-dose-only effect; inactive = no such curve, though single readings can be large or run the other way.
# Biological target: Cellular tumor antigen p53 (Homo sapiens) (UniProt P04637)
# Experiment: Primary qHTS for small molecule compounds that upregulate eGFP-tagged delta133p53alpha (in N-terminal) cells. (AID 2060322);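 also: cells pre-induced with doxycycline then dosed without doxycycline; series mostly up to about 56 µM; 0% = DMSO vehicle and 100% = reference activator; nearly all actives have a fitted effect of over 75% in size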
# Conditions: NCI-H358 eGFP-delta133p53alpha fluorescence, 24 h; activation: stronger effect = higher value
# In short: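 NCI-H358 cells pre-induced 24 h with 10 ng/ml doxycycline for eGFP-delta133p53alpha, plated dox-free and exposed 24 h at 37C to titrated compounds. Fixed, Hoechst-stained; gated GFP peak intensity by laser scanning cytometry, normalized to DMSO (0%) and 57.5 uM 5-azacytidine (100%).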
# Sequence of Cellular tumor antigen p53 (Homo sapiens) (P04637 whole entry, looked up): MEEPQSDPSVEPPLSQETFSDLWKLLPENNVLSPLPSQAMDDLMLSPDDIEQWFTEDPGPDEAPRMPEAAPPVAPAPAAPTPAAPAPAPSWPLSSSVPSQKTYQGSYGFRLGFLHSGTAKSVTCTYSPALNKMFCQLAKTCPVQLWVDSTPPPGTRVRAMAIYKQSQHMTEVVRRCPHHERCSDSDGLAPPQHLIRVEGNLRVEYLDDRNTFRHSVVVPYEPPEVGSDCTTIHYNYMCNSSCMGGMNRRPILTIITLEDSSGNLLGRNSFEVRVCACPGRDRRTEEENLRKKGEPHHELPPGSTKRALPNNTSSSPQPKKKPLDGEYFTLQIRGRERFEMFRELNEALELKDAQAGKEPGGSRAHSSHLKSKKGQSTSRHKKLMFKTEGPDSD
row,Compound,activation [%]
1,CC1(CCOC2OC(CO)C(O)C(O)C2O)CCC23OC2(C1)C(O)CC1C(C)(C(=O)O)CCCC13C (centres undefined),-13.7
2,C=C1CC[C@H]2[C@@H](/C=C(\C)C(=O)[C@@]3(OC(C)=O)C[C@H](C)[C@H](OC(C)=O)[C@@H]3[C@H]1OC(C)=O)C2(C)C,-20.6
3,CC(=O)C1=C(O)C=C2Oc3c(C(C)=O)c(O)c(C)c(O)c3[C@]2(C)C1=O,-2.68
4,CCC(C)C(C(=O)O)N1Cc2c(OCC=C(C)C)c(C)c(OC)c(C(=O)O)c2C1=O (centres undefined),5.34
5,CC1COC2(OC3CC4C5CC(O[C@@H]6O[C@H](C)[C@@H](O[C@@H]7O[C@@H](C)[C@H](O)[C@@H](O)[C@H]7O)[C@H](O)[C@H]6O)C6CC(O)CCC6(C)C5CCC4(C)C3C2C)C(O)C1 (some centres undefined),-10.7
6,CC1(C)CC[C@]2(C(=O)O)CC[C@]3(C)C(=CCC4[C@@]5(C)CC[C@H](O[C@@H]6O[C@H](C(=O)O)[C@@H](O)[C@H](O)[C@H]6O)C(C)(CO)C5CC[C@]43C)C2C1 (some centres undefined),12.2
7,COC(=O)CC(O)CC(O)/C=C/c1c(C)ccc2c1C(O)CC(C)C2 (centres undefined),-14.5
8,C[C@@H]1C(=O)O[C@H]2C[C@]34[C@H]5C[C@@H](C(C)(C)C)[C@]36[C@@H](OC(=O)[C@H]6O)O[C@]4(C(=O)O5)[C@]21O,-22.1
9,Cc1occc(=O)c1O[C@@H]1O[C@H](CO[C@@H]2OC[C@](O)(CO)[C@H]2O)[C@@H](O)[C@H](O)[C@H]1O,0
